An excerpt weighted towards active compounds, which were near 7% of everything screened.
GCN5L2 inh: blocks human GCN5L2 histone acetyltransferase; Q92830; Potency, µM (series often up to 58.9 µM), without a hit: at the top dose activity change, negative = inhibition, hits mostly inhibitors; 390,000 compounds, 0.21% hits; GCN5L2 HAT assay, ThioGlo1 CoA-SH fluorescence; further: potency means the concentration at half of the fitted maximal effect; on the % scale 0 is the no-effect control and ±100 the full control effect
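qHTS, 1536-well. 20nM enzyme, pH 7.5 HEPES/EDTA/Tween-20 buffer; 15 min compound preinc., RT. Start: 75uM H3(1-25), 70uM AcCoA, 50uM ThioGlo1. Read Ex340/Em540 at t=0 (autofluorescence flag) and t=20 min.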
JMJD2A Tudor: JMJD2A Tudor domain (human) inhibition; 390,000 compounds, 4.4% hits; Potency, µM (series often up to 114 µM), for the others: at the top dose activity change, negative = inhibition, usual class: inhibitors; AlphaScreen JMJD2A-Tudor / H3K4me3 peptide binding; further: potency means the concentration at half of the fitted maximal effect; on the % scale 0 is the no-effect control and ±100 the full control effect; nearly all actives have a fitted effect of over 50% in size
BAZ2B block: BAZ2B (human) inhibition; 360,000 compounds, 4.4% hits; AID 504333; AlphaScreen BAZ2B-H3K14Ac peptide displacement; Potency, µM (titrated, usually from 114 µM), inactives show top-dose activity change, negative = inhibition, most hits filed as inhibitors; Q9UIF8; further: potency means the concentration at half of the fitted maximal effect; on the % scale 0 is the no-effect control and ±100 the full control effect; nearly all actives have a fitted effect of over 60% in size
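Complex of BAZ2B and biotin-H3K14Ac (50 nM apiece) forms over 30 min at RT, then faces library compounds up to 110 uM for another 30 min; AlphaScreen beads added, 20 min dark incubation, luminescence read.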
PLK1 PBD block: inhibitors of human PLK1 polo-box domain binding. Potency, µM, for the others: max response, negative = inhibition, hits mostly inhibitors. 360,000 compounds, 2.8% hits. AID 720504. Plk1 PBD binding of FITC phosphopeptide, fluorescence polarization. P53350; further: potency means the concentration at half of the fitted maximal effect; series mostly up to about 57 µM; on the % scale 0 is the no-effect control and ±100 the full control effect; nearly all actives have a fitted effect of over 65% in size
Target sequence (P53350 whole entry, looked up, the tested form may be a part): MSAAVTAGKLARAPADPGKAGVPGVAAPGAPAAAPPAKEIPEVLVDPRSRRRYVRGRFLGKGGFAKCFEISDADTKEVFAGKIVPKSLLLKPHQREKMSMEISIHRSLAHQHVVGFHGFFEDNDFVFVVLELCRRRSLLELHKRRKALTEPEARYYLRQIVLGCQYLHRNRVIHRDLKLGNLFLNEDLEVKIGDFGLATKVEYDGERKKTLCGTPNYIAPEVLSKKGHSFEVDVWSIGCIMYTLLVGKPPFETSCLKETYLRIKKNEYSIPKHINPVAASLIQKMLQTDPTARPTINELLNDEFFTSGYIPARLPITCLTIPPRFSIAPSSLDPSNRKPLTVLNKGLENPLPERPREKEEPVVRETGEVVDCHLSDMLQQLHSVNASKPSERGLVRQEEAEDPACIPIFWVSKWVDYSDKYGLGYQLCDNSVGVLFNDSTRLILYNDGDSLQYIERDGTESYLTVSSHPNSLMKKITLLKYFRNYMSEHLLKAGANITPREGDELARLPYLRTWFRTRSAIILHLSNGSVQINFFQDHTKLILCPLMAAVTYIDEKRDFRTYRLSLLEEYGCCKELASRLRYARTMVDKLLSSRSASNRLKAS
HP1b binding inh: HP1-beta chromodomain-methylated histone interaction inhibition; P83916; 390,000 compounds, 0.56% hits; AlphaScreen HP1-beta / biotin-H3K9me3 peptide binding; Potency, µM (titrated, usually from 114 µM), for inactives: top-dose activity change, negative = inhibition, usual class: inhibitors; further: potency means the concentration at half of the fitted maximal effect; nearly all actives have a fitted effect of over 70% in size
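Compound inhibition of the preformed complex between 50 nM HP1-beta and 50 nM biotinylated H3K9me3 peptide was read by AlphaScreen. Buffer was PBS pH 7.4 with 0.01% Tween-20. Incubations ran 30 min at room temperature, with 10 ug/mL donor/acceptor beads.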
PI5P4K alpha inh: inhibitors of human PI5P4K alpha | max response, % | 330,000 compounds, 1.2% hits | AID 652105 | PI5P4Kalpha enzyme, ADP-Glo luminescence, 60 min; stronger effect = lower value | P48426; active means max response of -50% or lower; inconclusive means between -30% and -50%; inactive means -30% or higher; further: value at the top dose of about 77 µM; on the % scale 0 is the no-effect control and ±100 the full control effect
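PI5P4Kalpha ADP-Glo assay; 5 microM ATP final; 60 min RT reaction; HEPES pH 7.4/EGTA/CHAPS, 5% DMSO; controls lacking substrate or enzyme; luminescent end-point.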
Active calls of the source: *; ? = inconclusive; nt = no result given; [ ] = dose if it differs, or a comment. Unless noted, the call rests on the fitted dose curve; in most records, active means well fitted curve in the direction sought with a large enough effect; inconclusive means small, poorly fitted or top-dose-only effect, or another doubt; inactive means no such curve, though single readings can be large; an effect the other way counts as inactive or inconclusive.

SMILES	GCN5L2 inh	JMJD2A Tudor	BAZ2B block	PLK1 PBD block	HP1b binding inh	PI5P4K alpha inh
CC(C)Oc1cccc(C(=O)C2CCCN(C(=O)CCc3cnn(C)c3)C2)c1 (stereo not drawn)	4%	-13%	0%	-2%	33%	7
Clc1cccc(CN2CCCCCC2)c1Cl	-3%	0.71µM*	?	-17%	?	-5
Clc1ccccc1Cc1cn2cc(-c3ccccc3)nc2s1	-2%	-4%	-2%	nt	30%	nt
Cc1cccc2nc(CSc3ccccc3C(=O)O)cn12	-8%	3%	11%	8%	39%	-1
CC1(C)C2CCC(C2)C1(C)NC(=O)CN1CCOCC1 (stereo not drawn)	2%	32µM*	50µM*	-9%	?	-2
O=[N+]([O-])c1cc(Br)c(Nc2ccccc2)c([N+](=O)[O-])c1	?	20µM*	14µM*	30µM*	?	3
CC(C)=NNc1ncnc2nc[nH]c12	nt	25µM*	nt	0%	34%	-11
Cc1ccccc1Nc1nc(-c2sc(NC(=O)c3ccccc3)nc2C)cs1	-7%	nt	?	nt	nt	nt
O=C(Cn1ncc2c([nH]c3ccccc32)c1=O)N1CCN(c2ccccc2F)CC1	-6%	?	-6%	27µM*	3%	-1
CCOc1ccc(C(O)(CCC(C)C)C(CN2CCOCC2)c2ccccc2)cc1 (stereo not drawn)	0%	-33%	-25%	-5%	53%	10
COc1ccc2c(-c3ccc(OCCN4CCCCC4)cc3)c(-c3ccccc3OC)sc2c1	-7%	28µM*	nt	-13%	-34%	18
CC1CCN(C(=S)c2ccccc2O)CC1	0%	?	-1%	15µM*	?	nt
Cn1c(N)cc(=O)[nH]c1=S	nt	?	nt	6%	30%	9
O=C(Nc1ccccc1F)c1oc2ccccc2c1NC(=O)C12CC3CC(CC(C3)C1)C2	0%	6%	6%	nt	49%	nt
O=C(O)[C@H](Cc1ccccc1)NC(=O)N1CCN(c2ccc(F)cc2)CC1	2%	-9%	-17%	-7%	8%[57 µM]	-11
COc1cc(OC)cc(-c2n[nH]c(=S)n2-c2ccc3c(c2)OCCO3)c1	1%	4.5µM*	-25%	-22%	14%	0
COC/C=C/C1=CC2=CC(=O)C(C)(OC(=O)c3cnc4ccccc4n3)C(=O)C2=CN1c1ccccc1 (stereo not drawn)	-13%	?	-39%	-9%	-10%	-69*
COc1cc(/C=C(\C#N)C(=O)N2CCc3ccccc32)ccc1O	?	?	?	22%	-5%	-23
CSc1cccc(NC(=O)c2[nH]c(C)c(C(C)=O)c2C)c1	-4%	-19%	50µM*	0%	?	-3
Cc1nn(-c2ccccc2)c(Cl)c1/C=N/Nc1ccc(S(=O)(=O)Nc2ccccc2C(=O)O)cc1[N+](=O)[O-]	?	50µM*	14µM*	27µM*	?	nt
Nc1cc2c(cc1C(=O)c1cccc(Br)c1)OCCO2	1%	45µM*	35µM*	-7%	?	3
O=C(NC1CCCC1)c1ccc(Cl)c(S(=O)(=O)N2CCCCC2)c1	-1%	-18%	-3%	-9%	-2%	0
Cc1cc(OCc2cc(C(=O)NC(C)c3c(C)nn(C)c3C)no2)cc(C)c1Cl (stereo not drawn)	1%	-36%	-27%	-17%	45%	-1
O=C(/C=C/c1ccco1)NC(=S)Nc1ccc(C(=O)O)cc1	-4%	35µM*	32µM*	?	71µM*	-79*
CCN(C=NC1=NN(c2cccc(C(F)(F)F)c2)CC1)CC	-1%	50µM*	50µM*	-22%	?	4
SMILES	GCN5L2 inh	JMJD2A Tudor	BAZ2B block	PLK1 PBD block	HP1b binding inh	PI5P4K alpha inh
CNC(=O)c1[nH]cnc1C(=O)Nc1ccccn1	-5%	?	56µM*	3%	-2%	-2
CC[n+]1ccc(C)c2cc(P(=O)(c3ccccc3)c3ccccc3)ccc21	-9%	?	45µM*	?	?	-16
CCCC(=O)Nc1sc2c(c1C(=O)OCC)CC(C)(C)OC2	0%	-11%	-5%	-3%	17%	3
CC1C=CC=CC=CC=CC=CC=CC=CC(OC2OC(C)C(O)C(N)C2O)CC2OC(O)(CC(O)CC(O)C(O)CCC(O)CC(O)CC(=O)OC(C)C(C)C1O)CC(O)C2C(=O)O (stereo not drawn)	nt	11µM*	nt	?	13%	8
S=c1[nH]nc(Cc2noc3ccccc23)n1-c1ccccc1	-3%	11µM*	0%	-3%	19%	-9
CC(=O)c1cccc(N2Cc3ccccc3C2=NC(=O)CCl)c1	-5%	35µM*	-35%	13µM*	2%	-70*
N#C/C(=C\C1=C(N2CCOCC2)C(=C\c2ccc(Cl)cc2)/CC1)C(=O)Nc1ccccc1F	-3%	-31%	25µM*	-2%	?	-4
CC(C)CN1CCCC2(CCN(C(=O)c3csnn3)CC2)C1	15%	nt	nt	nt	nt	nt
O=C(C1CC1)N1CCc2cc(Br)c(S(=O)(=O)N3CCCCCC3)cc21	nt	-7%	nt	-3%	30%	-2
CCOc1cc2[nH]c(=S)n(CCCN3CCOCC3)c(=O)c2cc1OCC	-14%	56µM*	1%	-4%	9%	nt
CN(CCc1ccccn1)c1ccccc1	nt	-29%	nt	-8%	-20%	0
COc1ccc(N2CCN(C(=O)CCNS(=O)(=O)c3ccccc3)CC2)cc1	-6%	?	-10%	9.5µM*	-13%	?
CCOC(=O)C(C)Sc1nnc(CNC(=O)c2ccc(OC)cc2)n1C1CCCCC1 (stereo not drawn)	-5%	-14%	-3%	-2%	29%	nt
CS(=O)(=O)N(CC(=O)NCc1ccco1)c1ccc(OCc2ccccc2)cc1	-4%	?	71µM*	-10%	?	1
O=[N+]([O-])c1cccc(NC(=S)Nc2nc(-c3ccccc3Cl)cs2)c1	2%	-26%	?	?	1%	-29
Cc1cccc(NC(=O)CNC(=O)Cn2ncc(Cl)c(Cl)c2=O)c1C	-25%	45µM*	nt	?	71µM*	?
Cc1ccc(-n2c(=O)c3c(c4cc(C)ccc4n3C)n(CC(=O)NCc3ccccc3Cl)c2=O)cc1	-4%	-8%	-1%	nt	16%	nt
C=C1C(=O)C23C(O)C1CCC2C12CCCC(C)(COC(C)=O)C1C(O)C3(O)OC2 (stereo not drawn)	nt	?	nt	15µM*	-5%	-8
